{"source": "PubChem BioAssay AID504832", "about": "(National Center for Advancing Translational Sciences (NCATS), 2011)", "note": "About 18,000 (5.8%) of roughly 310,000 compounds were called active. Not shown: some 22% with an inconclusive outcome. Shown is part of a subset that was picked to be rich in actives. A number with no mark means an inactive call. Calls follow the shape of the dose curve; as a rule, active = well fitted inhibition curve with a large enough effect; inconclusive = small, poorly fitted or top-dose-only effect, or another doubt; inactive = no such curve, though single readings can be large or run the other way. % is scaled to controls: 0 for no effect and ±100 for the full control effect; potency is read from the fitted curve at half-maximal effect."}
{"test": "Primary qHTS for delayed death inhibitors of the malarial parasite plastid, 48 hour incubation", "conditions": "P. falciparum luciferase growth in erythrocytes; series mostly up to 28.7 µM; activity change, negative = inhibition: at the top concentration", "text": "The goal of this screen is to discover new antimalarial compounds that act by inhibiting the development of the apicoplast in the malarial parasite Plasmodium falciparum. The biochemical processes that make this organelle essential for erythrocytic stage parasites are not well understood. However, antibiotics such as azithromycin and tetracycline, which target the apicoplast translational machinery, have a potent antimalarial effect.\nWe have developed a cell-based assay that measures parasite growth based on the expression of an integrated copy of a firefly luciferase reporter. To detect small molecules that cause this \"delayed death\" phenotype, erythrocytes infected with the luciferase-expressing parasites were incubated with compounds for either one or two generations, corresponding to 48 and 96 hours, respectively. Compounds that inhibit parasite growth in the second generation, but not the first, should be enriched in antimalarials that target the apicoplast. Growth inhibition is detected by a decrease in luciferase activity.\nAssay Provider: David Fidock and Eric Ekland, Columbia University\nKeywords: NIH Roadmap, MLPCN, MLI, MLSMR, qHTS, NCGC, qHTS, malaria, luciferase, viability\nFour microliters of culture medium (RPMI 1640 with 0.5% w/v Albumax (GIBCO), 24 mM sodium bicarbonate and 10 ug/mL gentamycin) were dispensed by a Multi-drop Combi into white solid 1536-well plates (Grenier) and 23 nL compound was added by a pin tool. Four microliters of infected erythrocytes (2% hematocrit, 0.1% parasitemia final concentration) in culture medium were dispensed and the plates incubated for 48 hours at 37 C in 5% CO2. Two microliters of luciferase detection reagent was added and luminescence was detected by a ViewLux (PerkinElmer) reader.", "units": {"activity change, negative = inhibition": "%"}}
{"molecule": "COc1ccc(C(=O)Nc2ccc(C3(C#N)CCCC3)cc2)cc1OC", "activity change, negative = inhibition": 76}
{"molecule": "CCCS(=O)(=O)Nc1ccc(-c2cn3c(n2)SCC3)cc1", "activity change, negative = inhibition": 24}
{"molecule": "CC(=O)N[C@@H](C)C(=O)N1CCC(n2nccc2NC(=O)CCCc2ccccc2)CC1", "activity change, negative = inhibition": -2.41}
{"molecule": "CC(=O)NC(CC(=O)Nc1nc(-c2ccccc2)c(C(C)=O)s1)c1ccccc1", "note": "(configuration not stated)", "activity change, negative = inhibition": -5.25}
{"molecule": "O=C1c2ccccc2S(=O)(=O)N1CC(O)Cn1c2ccccc2c2ccccc21", "note": "(configuration not stated)", "activity change, negative = inhibition": -9.89}
{"molecule": "O=C(Nc1ccccc1)OCc1cn(-c2ccc(Cl)cc2)nn1", "activity change, negative = inhibition": 50.9}
{"molecule": "CC1C(=O)N2CCCc3cc(S(=O)(=O)NCc4ccc(F)cc4)cc1c32", "note": "(configuration not stated)", "activity change, negative = inhibition": -1.55}
{"molecule": "c1ccc2sc(SNC3CCCCC3)nc2c1", "activity change, negative = inhibition": 0.0777}
{"molecule": "CCc1ccccc1N(CC(=O)NCC1CCCO1)C(=O)CCC(=O)Nc1nccs1", "note": "(configuration not stated)", "activity change, negative = inhibition": 3.46}
{"molecule": "O=C(NC(=S)N1CCCCC1c1cccnc1)c1ccccc1", "note": "(configuration not stated)", "activity change, negative = inhibition": 0.637}
{"molecule": "C=CCC1(C#N)C(=S)NC(C)=C(C(=O)OCC)C1c1ccccc1", "note": "(configuration not stated)", "Potency": "1.47 µM (active)"}
{"molecule": "COCCOC(=O)C1=C(C)NC(=O)NC1c1ccc(Cl)cc1", "note": "(configuration not stated)", "activity change, negative = inhibition": 3.9}
{"molecule": "O=C(c1ccco1)N1CCN(C(=O)c2cc(-c3ccccc3F)no2)CC1", "activity change, negative = inhibition": 35.4}
{"molecule": "O=C(c1cccc(C(=O)N2CCN(c3ccc(F)cc3)CC2)c1)N1CCN(c2ccc(F)cc2)CC1", "Potency": "13.1 µM (active)"}
{"molecule": "O=C(Nc1ccc(Br)cc1)c1cc(S(=O)(=O)Nc2ccccn2)ccc1Cl", "activity change, negative = inhibition": 2.06}
{"molecule": "Cc1onc(C(=O)Nc2ccc3c(c2)OCO3)c1[N+](=O)[O-]", "activity change, negative = inhibition": -3.19}
{"molecule": "Cc1n[nH]c(=O)c2c(NC(=O)COC(=O)c3ncc(Cl)c(Cl)c3Cl)oc(C)c12", "activity change, negative = inhibition": 77.2}
{"molecule": "COCCn1c(C)cc(C(=O)COC(=O)CNC(=O)c2ccco2)c1C", "activity change, negative = inhibition": 21.6}
{"molecule": "C#Cc1ccc([C@@H]2C=C(C(=O)O)O[C@H](OCCCCO)C2)cc1", "activity change, negative = inhibition": 43.4}
{"molecule": "O=C(Nc1ccc(NC(=O)c2ccccc2F)cc1)c1ccccc1F", "activity change, negative = inhibition": 23.2}
{"molecule": "CCN(CC)CCC(c1cc(OC)c(OC)c(OC)c1)c1c(OC)cc(OC)c2c(-c3ccccc3)cc(=O)oc12", "note": "(configuration not stated)", "Potency": "3.29 µM (active)"}
{"molecule": "CC(=O)Nc1ccc(S(=O)(=O)N2CCC(C(=O)N[C@@H](Cc3ccccc3)C(=O)O)CC2)cc1", "activity change, negative = inhibition": 15.3}
{"molecule": "COc1ccc(Cl)cc1NC(=O)C1CC(=O)N(c2ccc(F)cc2)C1", "note": "(configuration not stated)", "activity change, negative = inhibition": 8.24}
{"molecule": "CCOc1ccccc1N1CCN(C(=O)c2ccc3[nH]c(C)c(C)c3c2)CC1", "activity change, negative = inhibition": -8.07}
{"molecule": "CCn1c(=O)c2ccccc2n(CC(=O)N2CCCc3ccccc32)c1=O", "activity change, negative = inhibition": -13.9}
{"molecule": "O=C(Nc1ncccn1)c1cccs1", "activity change, negative = inhibition": 22.9}
{"molecule": "O=C(Nc1ccc(S(=O)(=O)N2CCCCC2)cc1)C1CC(=O)N(c2ccc(F)cc2)C1", "note": "(configuration not stated)", "Potency": "5.22 µM (active)"}
{"molecule": "COc1cc(C(=S)NC2CCCCC2)ccc1O", "Potency": "10.4 µM (active)"}
{"molecule": "Cc1ccc(-c2csc3nnc(SCC(=O)NCc4ccco4)n23)cc1", "Potency": "9.28 µM (active)"}
{"molecule": "CC1Cc2nc(SCC(=O)Nc3ccccc3F)n(C)c(=O)c2S1", "note": "(configuration not stated)", "Potency": "7.38 µM (active)"}
{"molecule": "Cc1ccc(NC(=O)COc2ccc(/C=N\\NC(=O)c3cccnc3)cc2)cc1C", "activity change, negative = inhibition": -4.91}
{"molecule": "COc1ccc(N(CC(=O)Nc2ccc(F)c(F)c2)S(=O)(=O)c2c(C)[nH]c(=O)[nH]c2=O)cc1", "activity change, negative = inhibition": -8.61}
{"molecule": "COCCCNC(=O)[C@H]1N2C(=O)c3ccccc3C2SC1(C)C", "note": "(some centres not stated)", "activity change, negative = inhibition": 1.37}
{"molecule": "CC(=O)c1ccc(NC(=S)N(Cc2ccccc2)C(C)C2CC2)cc1", "note": "(configuration not stated)", "Potency": "13.1 µM (active)"}
{"molecule": "CC(C)Oc1ccc(C(=O)NCC(=O)Nc2ccc3c(c2)CCC3)cc1", "activity change, negative = inhibition": 35}
{"molecule": "CCCc1c(C(=O)O)cnn1-c1ccc(Cl)cc1", "activity change, negative = inhibition": -4.75}
{"molecule": "COc1ccccc1CNC(=O)c1ccc(CS(=O)(=O)c2ccccc2)o1", "activity change, negative = inhibition": -13.2}
{"molecule": "O=C(CN1C(=O)c2cccc3cccc(c23)C1=O)N1CCCCC1", "activity change, negative = inhibition": -23.4}
{"molecule": "CCN(Cc1ccccc1)C(=O)Cc1ccc(OC)c(S(=O)(=O)N2CCOCC2)c1", "activity change, negative = inhibition": -15.6}
{"molecule": "CCc1cccc(NC(=O)CCC(=O)O)c1", "activity change, negative = inhibition": 2.01}
{"molecule": "NS(=O)(=O)c1ccc(CCNC(=O)CCCn2c(SCC(=O)N3CCCC3)nc3ccsc3c2=O)cc1", "activity change, negative = inhibition": -56.3}
{"molecule": "Clc1ccc(CSc2nnc(/C=C/c3ccccc3)o2)c(Cl)c1", "activity change, negative = inhibition": 7.49}
{"molecule": "O=C(NCC(=O)N1CCN(c2ncc(C(F)(F)F)cc2Cl)CC1)c1ccc(Br)o1", "activity change, negative = inhibition": -23}
{"molecule": "Cc1cc(C)c2c(-c3ccc(F)cc3)c(C#N)c(=O)n(C)c2n1", "activity change, negative = inhibition": -0.519}
{"molecule": "Cc1ccccc1C(=O)N1CCC(C(=O)Nc2ccc(S(=O)(=O)N(C)C(C)C)cc2)CC1", "Potency": "9.28 µM (active)"}
{"molecule": "COc1ccc(C(=O)NC2CC2)cc1OC1CCN(C/C=C/c2ccccc2)CC1", "activity change, negative = inhibition": -28.2}
{"molecule": "CCc1ccc(-c2cc3c(=O)n(CC(=O)NCCCN4CCN(Cc5ccccc5)CC4)nc(C)n3n2)cc1", "activity change, negative = inhibition": -3.05}
{"molecule": "Cn1c(=O)c(=O)n(C)c2cc(S(=O)(=O)CCC(=O)N3CCCCC3)ccc21", "activity change, negative = inhibition": -2.89}
{"molecule": "COCCC(=O)N1CCC(Oc2ccc(C(=O)NCc3ccon3)cc2)CC1", "activity change, negative = inhibition": 6.27}
{"molecule": "COc1ccc(C(C)NC(=O)C2CCCC2)cc1", "note": "(configuration not stated)", "activity change, negative = inhibition": 3.5}
{"molecule": "O=C(Nc1cc2c3c(c1)CC(=O)N3CCC2)c1ccccc1F", "activity change, negative = inhibition": 14.7}
{"molecule": "O=C(c1cccc(S(=O)(=O)Nc2ccccc2Cl)c1)N1CCN(C(=O)c2ccco2)CC1", "activity change, negative = inhibition": -20.7}
{"molecule": "C=CCOc1ccc(C(=O)Nc2ccccc2C(=O)N2CCCC2)cc1", "activity change, negative = inhibition": -4.59}
{"molecule": "CCCc1nnc(NC(=O)CCC(=O)N2CCN(S(=O)(=O)c3ccc(OC)cc3)CC2)s1", "activity change, negative = inhibition": -11.4}
{"molecule": "COc1ccc(CCNC(=O)c2ccc3c(c2)NC(=O)C(N2CCOCC2)S3)cc1OC", "note": "(configuration not stated)", "activity change, negative = inhibition": -14.3}
{"molecule": "Cc1nc(NC(=O)c2cccc(Cl)c2)sc1-c1csc(Nc2cccc(Cl)c2)n1", "Potency": "8.28 µM (active)"}
{"molecule": "CCOc1cc(NC(=O)Nc2ccccc2)c(OCC)cc1NC(=O)CC", "activity change, negative = inhibition": -1.2}
{"molecule": "CCOC(=O)N1CCN(C(=O)COC(=O)c2cccc(S(C)(=O)=O)c2)CC1", "activity change, negative = inhibition": 22.3}
{"molecule": "COc1ccccc1CN(C)C(=O)C1(c2ccc(Cl)cc2)CC1", "activity change, negative = inhibition": -29.6}
{"molecule": "CCOC(=O)c1sc(=NC(=O)c2ccc(Br)cc2)n(C)c1C", "activity change, negative = inhibition": 40.3}
{"molecule": "Oc1c(CN2CCN(c3ccc(F)cc3)CC2)cc(Cl)c2cccnc12", "Potency": "1.85 µM (active)"}
{"molecule": "O=C(NCCN1C(=O)S/C(=C\\c2cccnc2)C1=O)c1cccc(OC(F)F)c1", "activity change, negative = inhibition": -29.2}
